Hit rate of the full screen: of about 13,000 compounds, about 3,200 (25%) showed an effect of 50% or more. The list shows a part of the results.
test system: P. falciparum stage V gametocytes; parameters: BacTiter-Glo ATP luminescence viability of purified stage V gametocytes in 384-well plates, per cent inhibition versus DMSO; conditions: 48 h, 5 µM; inhibitor

| Structure (SMILES) | % Inhibition [%] |
| --- | --- |
| c1cc(CNC2CCCC2)cc(-c2ccc(CNc3ccc4ncccc4c3)cc2)c1 [TCMDC-140726] | 91.8 |
| O=C(c1ccc(OCCn2ccnc2)cc1)N1CCC(c2ccc(Br)cc2)C1 (stereo not drawn) [TCMDC-134837] | 38.05 |
| NCC1CCCN1Cc1ccc(-c2cccc(-c3nc4ccc(F)cc4[nH]3)c2)cc1 (centres unmarked) [TCMDC-132998] | 102.5 |
| CCNc1cc(C(=O)N[C@@H](Cc2ccccc2)[C@H](O)CN[C@@H]2CCc3ccccc32)cc(N2CCCC2=O)c1 [TCMDC-132414] | 21.82 |
| Cc1cccc2nc(-c3ccc(-c4cccc(CN5CCC(CCN6CCCCC6)CC5)c4)s3)[nH]c12.O=C(O)C(F)(F)F [TCMDC-133923] | 107.3 |
| CCCCC/C=C/C(=O)NC1CCC(CN2CCC(c3c[nH]c4ccccc34)CC2)CC1 (centres unmarked) [TCMDC-139709] | 109.3 |
| CC(C)(CNC(=O)[C@@H]1CCCN(Cc2ccc(Cl)cc2)C1)c1nc(-c2ccc(Cl)c(O)c2)c(-c2ccncc2)[nH]1 [TCMDC-141139] | 5.708 |
| CC(CN(C)C)C(=O)Nc1ccc(-c2ccc(-c3nc4ccccc4[nH]3)cc2)cc1 (centres unmarked) [TCMDC-137108] | 88.79 |
| Cc1cccc2[nH]c(-c3cccc(-c4cccc(NC(=O)CCc5cnc[nH]5)c4)c3)nc12 [TCMDC-132158] | -23.69 |
| CCc1ccc(NC(=O)c2ccc(CN3CCCN(Cc4cccc(C)c4)CC3)cc2)cc1 [TCMDC-136440] | -10.99 |
| CCc1ccc(CN2CCC(NC(=O)c3ccc(-c4ccccc4F)s3)CC2)cc1 [TCMDC-134343] | -3.563 |
| O=C(NCCCCN1CCN(c2cccc3ccccc23)CC1)c1ccc(NC(=O)c2ccc(Cl)cc2)cc1 [TCMDC-138514] | -0.4742 |
| CN1CCN(Cc2nc(-c3ccc4c(Nc5ccc(F)c(O)c5)ccnc4c3)cs2)CC1 [TCMDC-138439] | 95.29 |
| O=C(NCc1cccc2ccccc12)c1ccc(CNC2CCN(Cc3ccccc3)CC2)cc1 [TCMDC-140789] | -3.964 |
| CCCC(C)Nc1nc(C)cc(N[C@@H](Cc2ccccc2)C(=O)NCCc2ccccc2)n1 (some centres unmarked) [TCMDC-134766] | 6.892 |
| Cc1ccccc1OCC(O)CN1CCC(C2CCN(CC(O)COc3ccccc3C)CC2)CC1 (centres unmarked) [TCMDC-131841] | 97.67 |
| COc1cc2c(cc1N(C(C)C)S(=O)(=O)c1sc3ccc(Cl)cc3c1C)CCNCC2 [TCMDC-141465] | 91.42 |
| Cc1ncccc1C(=O)Nc1cccc(-c2cccc(-c3nc4ccc(C(F)(F)F)cc4[nH]3)c2)c1 [TCMDC-136860] | -20.59 |
| OC(c1ccc(Cl)cc1)(c1ccc(Cl)cc1)C(c1ccc(Cl)cc1)n1ccnc1 (centres unmarked) [TCMDC-125069] | 44.24 |
| Cc1ccc(NC(=O)c2nc(N3CCN(c4ccncc4)CC3)ccc2Cl)cc1F [TCMDC-135103] | 90.08 |
| COc1c(C2CCN(CCCCNC(=O)c3ccc(-c4ccc(C(F)(F)F)cc4)c(C(=O)OC(C)C)c3)CC2)ccc2c1CCCC2 [TCMDC-138744] | 32.47 |
| O=C(Nc1ccc(Oc2ccccc2)cc1)N1CCC(CN2CCC(c3c[nH]c4ccccc34)CC2)CC1 [TCMDC-140194] | 35.38 |

| Structure (SMILES) | % Inhibition [%] |
| --- | --- |
| COc1cccc(NC(=O)c2cc(Br)cc(N3CCN(c4ccncc4)CC3)c2)c1 [TCMDC-135146] | 1.077 |
| CCN1CCCC1CN(Cc1ccc(-c2ccc(C(F)(F)F)cc2)cc1)C(=O)Cn1c(CCc2cccc(F)c2F)nc(=O)c2ccccc21 (stereo not drawn) [TCMDC-141061] | 68.75 |
| NC(=NCc1ccccc1)Nc1cccc(Cc2ccccc2)n1 [TCMDC-138951] | 107.9 |
| CC(C)(C)OC(=O)NCc1ccc(Nc2nnc(-c3cccc(C(=O)NCc4cc(C(F)(F)F)cc(C(F)(F)F)c4)c3)o2)cc1 [TCMDC-135229] | 97.34 |
| COc1ccc2nccc([C@@H](O)CN3CCC(NCc4cc5sccc5nc4C(F)(F)F)CC3)c2c1 [TCMDC-141152] | 4.239 |
| COC(=O)c1ccc(CC(C)NCC(O)c2cccc(C(F)(F)F)c2)c(OC)c1 (centres unmarked) [TCMDC-131469] | 14.6 |
| O=C(NCc1ccc(F)cc1)c1ccc(N2CCN(c3ccncc3)CC2)cn1 [TCMDC-135157] | 0.3973 |
| COc1cc(Cc2cnc(N)nc2N)cc(OCCCCc2ccc([N+](=O)[O-])cc2)c1OC [TCMDC-137901] | 2.332 |
| Cc1ncccc1C(=O)Nc1ccc(-c2cccc(-c3nc4c(C)cccc4[nH]3)c2)cc1 [TCMDC-136862] | -37.31 |
| O=C(NCc1cccc(F)c1)Nc1ccc(-c2cccc(-c3nc4ccccc4[nH]3)c2)cc1 [TCMDC-133297] | 6.044 |
| CN1CCCN(Cc2ccc(-c3cccc(NC(=O)c4cccc(F)c4)c3)cc2)CC1 [TCMDC-132646] | -5.89 |
| Cc1noc(C)c1-c1cccc(CNCc2ccc(-c3cccc(-c4nc5cc(F)ccc5[nH]4)c3)cc2)c1.O=C(O)C(F)(F)F [TCMDC-133060] | 13.66 |
| CC1CN(S(=O)(=O)c2ccc(NC(=O)c3cc(-c4ccccc4O)n[nH]3)cc2)CC(C)O1 (centres unmarked) [TCMDC-125195] | 7.357 |
| CC1(C)NC(N)=NC(=N)N1OCc1ccc(-c2ccccc2)cc1 [TCMDC-131591] | -7.815 |
| NC1=NC(c2ccccc2)(c2ccccc2)C(=O)N1C1CCCCC1 [TCMDC-136761] | -44.85 |
| COc1ccc(-c2nnc(Sc3ccc(C#N)c([N+](=O)[O-])c3)n2CC(C)C)cc1 [TCMDC-135584] | 36.77 |
| COc1ccc2ncc(F)c([C@@H](O)CN3CCC(NCc4cc5c(cn4)OCCO5)CC3)c2c1 [TCMDC-135379] | 9.097 |
| COc1ccc(NC(=O)/C=C/c2ccccc2Cl)cc1OCCN1CCC(O)(c2ccc(Cl)c(C(F)(F)F)c2)CC1 [TCMDC-140918] | -10.77 |
| CCOC(=O)c1ccc(Nc2cc(Nc3ccc(C(=O)OCC)cc3)nc(C)n2)cc1 [TCMDC-125781] | 36.3 |
| CCc1cccc(-n2nc(OCC(=O)NC3CCCC3)c3cccnc32)c1 [TCMDC-125160] | 5.355 |
| CC(C)OC(=O)c1cccnc1SCC(=O)Nc1ccc(C(F)(F)F)cc1Cl [TCMDC-123575] | -93.91 |
| N#CCCN1CCN(Cc2cccc(-c3ccc(-c4nc5ccc(F)cc5[nH]4)cc3)c2)CC1 [TCMDC-133860] | -16.76 |
